The target in assay [1] is Serine/threonine-protein kinase PAK 6 (Homo sapiens) (UniProt Q9NQU5). The settings on record: at 1 µM.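 Further: values are mean percent inhibition of PAK6 kinase.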
Assay [2] concerns Tyrosine-protein kinase ABL1 (Homo sapiens), P00519 [E255K]. The following applies: at 0.1 µM.
For assay [3] the test system is unchanged. The settings on record: at 1 µM.
In assay [4] the test system is Tyrosine-protein kinase ABL1 (Homo sapiens), P00519 [H396P]. The settings on record: at 0.1 µM.
The test system is the same in assay [5]. The following applies: at 1 µM.
Assay [6] concerns Tyrosine-protein kinase ABL1 (Homo sapiens), P00519 [M351T]. The settings on record: at 0.1 µM.
Assay [7] shares this test system. The settings on record: at 1 µM.
The subject of assay [8] is Tyrosine-protein kinase ABL1 (Homo sapiens), P00519 [Q252H]. The following applies: at 0.1 µM.
Assay [9] shares this test system. The following applies: at 1 µM.
For assay [10], the system named is Tyrosine-protein kinase ABL1 (Homo sapiens), P00519 [T315I]. The following applies: at 0.1 µM.

Inhibition data for 20 compounds are collected here from ChEMBL document CHEMBL1961873, “Compounds: GSK PKIS; Assays: Nanosyn kinase panel” (2012).

What is called inhibition is the drop in the measured response relative to a control, in per cent.

Chain of Serine/threonine-protein kinase PAK 6 (Homo sapiens) (Q9NQU5 whole entry, looked up): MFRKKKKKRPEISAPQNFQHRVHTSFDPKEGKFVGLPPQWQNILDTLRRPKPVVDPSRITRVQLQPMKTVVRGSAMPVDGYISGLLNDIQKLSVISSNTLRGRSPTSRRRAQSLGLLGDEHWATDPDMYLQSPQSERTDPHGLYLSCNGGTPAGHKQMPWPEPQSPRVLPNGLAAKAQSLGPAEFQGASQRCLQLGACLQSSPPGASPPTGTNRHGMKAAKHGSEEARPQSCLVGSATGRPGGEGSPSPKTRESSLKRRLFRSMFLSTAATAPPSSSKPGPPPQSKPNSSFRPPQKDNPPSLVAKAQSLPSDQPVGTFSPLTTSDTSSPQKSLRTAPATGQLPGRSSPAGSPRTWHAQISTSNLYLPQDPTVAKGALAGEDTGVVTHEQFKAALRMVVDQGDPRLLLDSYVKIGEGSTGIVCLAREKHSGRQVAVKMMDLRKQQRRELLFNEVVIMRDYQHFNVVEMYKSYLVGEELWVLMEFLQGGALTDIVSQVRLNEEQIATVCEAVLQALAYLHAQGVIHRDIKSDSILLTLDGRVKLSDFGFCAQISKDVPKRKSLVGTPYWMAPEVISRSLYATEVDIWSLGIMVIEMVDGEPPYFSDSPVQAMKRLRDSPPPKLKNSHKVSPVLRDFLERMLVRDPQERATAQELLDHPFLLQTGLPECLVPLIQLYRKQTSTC

With `CS(=O)(=O)CCNCc1nc(-c2ccc3ncnc(Nc4ccc(F)c(Cl)c4)c3c2)cs1`, the inhibition came to 0.67% in assay [1]; 2.57% in assay [2]; 10.6% in assay [3]; 5.57% in [4]; 16.2% in assay [5]; 0.97% in assay [6]. Further, the inhibition in [7] is 12.9%; in assay [8], 3.6%; in assay [9] it was 16%; in assay [10], 1.06%.

Turning to `CC1=C(C(=O)Nc2ccc3[nH]ncc3c2)C(c2ccc(Cl)c(Cl)c2)CC(=O)N1` (centres undefined), the inhibition in assay [1] is 2.05%; in [2] it was 1.47%; in assay [3] it was -1.52%; in [4], 1.38%; in assay [5] it was 0.16%; in assay [6] it was 1.24%. The inhibition in [7] amounted to 1.38%; in assay [8], 3.45%; in [9], 3.33%; in assay [10], 1.44%.

For `COc1cc(C)c(NC(=O)CN(C)C)cc1Nc1nc(Nc2cccc(F)c2C(N)=O)c2cc[nH]c2n1`, the inhibition in assay [1] was -2.96%; in assay [2] it was 1.11%; in assay [3], 0.03%; in assay [4] it was 2.73%; in assay [5] it was -1.28%; in assay [6], 1.99%. Besides, the inhibition in [7] was -1.18%; in [8], 2.21%; in assay [9], -0.29%; in assay [10] it was 1.45%.

Turning to `N#Cc1c(NC(=O)c2cccc3ccccc23)sc2c1CCCC2`, the inhibition amounted to 1.52% in assay [1]; 4.44% in assay [2]; 5.5% in assay [3]; 4.91% in [4]; 2.88% in [5]; 3.89% in assay [6]. Further, the inhibition in assay [7] is 3.56%; in assay [8], 5.46%; in [9], 3.18%; in assay [10], 2.03%.

With `NC(=O)c1cccc(Nc2nccc(Nc3cccc4[nH]ncc34)n2)c1`, the inhibition in assay [1] worked out at 0.17%; in assay [2], 76.9%; in assay [3], 95.5%; in assay [4], 82.2%; in assay [5] it was 96.7%; in assay [6], 77.9%. Moreover, the inhibition in assay [7] worked out at 95.7%; in assay [8], 73.5%; in [9], 95.4%; in assay [10], 3.14%.

In the case of `Cc1ccc(C(=O)NC2CCCCC2)cc1-c1ccc(C(=O)NCC2CC2)cc1`, the inhibition was -8.15% in assay [1]; 0.94% in [2]; -0.03% in [3]; 4.41% in assay [4]; 0.31% in assay [5]; 3.58% in [6]. Moreover, the inhibition worked out at 2.26% in [7], 3.13% in [8], 2.92% in [9] and 1.36% in [10].

Consider `COc1cc2ncn(-c3cc(OCc4ccccc4Cl)c(C(N)=O)s3)c2cc1OC`, for which the inhibition in assay [1] is -7.5%; in assay [2], 1.52%; in [3] it was 21.7%; in [4], 6.52%; in [5], 31.1%; in assay [6], 4.21%. For the same compound, the inhibition in assay [7] stood at 32.3%; in assay [8], 5.23%; in assay [9], 28.2%; in assay [10], 3.9%.

As to `Cc1nn(C)c2cc(N(C)c3ccnc(Nc4cccc(S(N)(=O)=O)c4)n3)ccc12`, the inhibition in [1] was -9.82%; in [2] it was 27.9%; in assay [3] it was 73.7%; in assay [4], 58.2%; in assay [5], 90%; in [6], 58.2%. Also, the inhibition in assay [7] amounted to 90.2%; in assay [8], 45.7%; in assay [9], 85.4%; in assay [10] it was 20.3%.

Take `Cn1cc(C=C2C(=O)Nc3cccnc32)c2ccccc21`: the inhibition in assay [1] was found to be 0.69%; in [2], 5.17%; in [3], 28.1%; in [4] it was 7.05%; in assay [5] it was 37.5%; in [6], 3.06%. Moreover, the inhibition in [7] amounted to 35.9%; in [8], 6.07%; in assay [9], 33.2%; in assay [10] it was 8.02%.

For the compound `CCCN1CCC(Oc2cc(Nc3nc(Nc4cccc(F)c4C(N)=O)c4cc[nH]c4n3)c(OC)cc2Cl)CC1`, the inhibition in [1] is 6.18%; in assay [2] it was -0.41%; in [3] it was 2.46%; in assay [4], 0.38%; in assay [5] it was 2.29%; in [6] it was 2.95%. Besides, the inhibition in assay [7] amounted to 2.4%; in assay [8], 0.68%; in assay [9], 5.93%; in assay [10] it was 1.91%.

As to `CN(C)c1cc2c(Nc3ccc4nc(Cc5ccccc5)[nH]c4c3)ncnc2cn1`, the inhibition in assay [1] is -5.69%; in [2], 3%; in [3] it was 2.89%; in assay [4] it was 6.52%; in [5], 4.37%; in assay [6], 2.81%. For the same compound, the inhibition in [7] is 3.14%; in assay [8], 6.01%; in assay [9], 5.74%; in [10] it was 5.24%.

As to `O=C1NC(=O)C(N2CCc3ccccc32)=C1c1ccc(Cl)cc1`, the inhibition in assay [1] was -5.45%; in [2], 4.83%; in [3], 4.21%; in [4], 6.7%; in assay [5], 2.97%; in assay [6] it was 3.31%. For the same compound, the inhibition in assay [7] is 3.23%; in assay [8], 6.26%; in [9], 3.84%; in assay [10] it was 2.02%.

Consider `Nc1nc(-c2ccccn2)c(-c2ccc3ncccc3n2)s1`, for which the inhibition was -5.19% in assay [1]; 2.57% in assay [2]; 3.81% in assay [3]; 3.89% in [4]; 4.78% in [5]; -0.12% in assay [6]. Also, the inhibition in assay [7] came out at 3.17%; in assay [8] it was 2.96%; in assay [9], 3.86%; in assay [10], 1.93%.

Regarding `COc1ccc2cc(-c3c(-c4ccncc4)nc(-c4ccc([S+](C)[O-])cc4)n3C)ccc2c1` (centres undefined), the inhibition is -0.4% in [1]; 2.75% in [2]; 1.85% in assay [3]; 0.68% in assay [4]; 3.52% in [5]; 0.25% in assay [6]. Also, the inhibition in assay [7] was determined as 2.54%; in assay [8] it was 1.22%; in [9], 5.05%; in assay [10], 1.07%.

For the compound `CS(=O)(=O)Nc1ccc(N/C=C2\C(=O)Nc3ccccc32)cc1`, the inhibition in assay [1] was -8.06%; in [2], -0.28%; in assay [3], 3.16%; in assay [4] it was -0.26%; in assay [5], 10.9%; in [6], 1.98%. In addition, the inhibition in [7] came to 16.4%; in [8] it was 1.09%; in [9], 11%; in [10], 0.68%.

As to `Fc1cccc(COc2ccc(Nc3ncnc4sc(-c5cccs5)cc34)cc2Cl)c1`, the inhibition is -8.25% in assay [1]; 0.56% in assay [2]; 1.97% in assay [3]; 1.28% in assay [4]; 3.54% in assay [5]; 1.53% in [6]. Also, the inhibition came to 2.68% in [7], 0.76% in [8], 2.11% in assay [9] and 1.08% in assay [10].

Regarding `O=C1NC(=O)C(c2cccc(Cl)c2)=C1Nc1ccc(O)c(Cl)c1`, the inhibition in assay [1] is -3.45%; in assay [2], 0.46%; in assay [3], -0.55%; in [4], 1.43%; in [5], 1.01%; in assay [6], -0.1%. Besides, the inhibition is 1.15% in assay [7], -0.15% in assay [8], 2.63% in assay [9] and 1.14% in [10].

For `CS(=O)(=O)CCNCc1ccc(-c2ccc3ncnc(Nc4ccc(OCc5ccccc5)c(Cl)c4)c3c2)o1`, the inhibition in assay [2] worked out at 1.33%; in assay [3], 0.95%; in assay [4] it was 0.8%; in [5], 3.2%; in assay [6], 1.7%; in assay [7], 2.85%. For the same compound, the figures for the inhibition in [8], in [9] and in assay [10] were 1.92%, 3.15% and 1.4%, respectively.

As to `CS(=O)(=O)CCN(CC#N)Cc1ccc(-c2ccc3ncnc(Nc4ccc(OCc5cccc(F)c5)c(Cl)c4)c3c2)o1`, the inhibition in [1] was -7.94%; in assay [2], 0.94%; in assay [3], 1%; in assay [4], 1.77%; in assay [5], 1.89%; in [6] it was 0.73%. Further, the inhibition in assay [7] was 0.36%; in assay [8], 0.95%; in assay [9], 0.42%; in [10] it was -0.08%.

As to `O=C1NC(=O)C(c2ccccc2Cl)=C1Nc1cccc(O)c1`, the inhibition in assay [1] is 11.2%; in assay [2], 1.22%; in [3], 1.02%; in assay [4] it was 3.02%; in assay [5], 1.17%; in [6], -0.23%. In addition, the inhibition in [7] stood at 2.78%; in assay [8], 2.48%; in assay [9], 1.91%; in [10] it was 3.52%.
